Results reported in PubChem BioAssay AID1159580 (chemical genetic matrix, 2015).
“And” between values parts separate entries of the source, which are not always exact repeats. Identical values can stand only once. Hit rate of the full screen: of about 5,500 compounds, about 2,000 (36%) were called active. About 18% were inconclusive and are not listed. No stated cut-off is given here; in the data, active means normalized growth mostly below about 0.91 (no sharp cut-off); inconclusive means no clear call, values can overlap the other calls; inactive means mostly above about 0.92. The list shows a part of the results.

Experiment: chemical genetic growth profiling, strain panel (AID 1159580);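 further: tested at 20 µM; growth read once vehicle control cultures reached saturation at 30 °C; 1 = growth at the plate median or of vehicle wells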
Conditions: S. cerevisiae deletion strains, growth OD

Measured: normalized growth

C[C@]12CCC3c4ccc(O)cc4CCC3C1C[C@@H](O)[C@@H]2O (some centres undefined)
inactive: locus YAL013W, strain DEP1, stronger effect = lower value 0.994 | locus YAL021C, strain ccr4, stronger effect = lower value 1.01 | locus YAL026C, strain drs2, stronger effect = lower value 1 | locus YAL030W, strain snc1, stronger effect = lower value 1.02 | locus YBL061C, strain skt5, stronger effect = lower value 1.02 | locus YBR009C, strain hhf1, stronger effect = lower value 1.02 | locus YBR021W, strain FUR4, stronger effect = lower value 1.01 | locus YBR023C, strain chs3, stronger effect = lower value 1.03 | locus YBR171W, strain sec66, stronger effect = lower value 1.02 | locus YBR229C, strain ROT2, stronger effect = lower value 0.962 | locus YBR231C, strain swc5, stronger effect = lower value 0.988 | locus YBR279W, strain paf1, stronger effect = lower value 1.04 | locus YCL011C, strain gbp2, stronger effect = lower value 1.05 | locus YCL016C, strain dcc1, stronger effect = lower value 1.05 | locus YCL029C, strain bik1, stronger effect = lower value 0.984 | locus YCL061C, strain MRC1, stronger effect = lower value 1.03 | locus YCL069W, strain vba3, stronger effect = lower value 1.01 | locus YCR088W, strain abp1, stronger effect = lower value 1.01 | locus YDL005C, strain med2, stronger effect = lower value 1.02 | locus YDL035C, strain GPR1, stronger effect = lower value 0.969 | locus YDL040C, strain nat1, stronger effect = lower value 1.01 | locus YDL074C, strain BRE1, stronger effect = lower value 0.951 | locus YDL101C, strain DUN1, stronger effect = lower value 0.997 | locus YDL185W, strain tfp1, stronger effect = lower value 0.974 | locus YDL192W, strain arf1, stronger effect = lower value 0.985 | locus YDR001C, strain nth1, stronger effect = lower value 1.01 | locus YDR069C, strain doa4, stronger effect = lower value 1 | locus YDR101C, strain arx1, stronger effect = lower value 0.945 | locus YDR137W, strain rgp1, stronger effect = lower value 1.06 | locus YDR150W, strain NUM1, stronger effect = lower value 0.989 | locus YDR159W, strain sac3, stronger effect = lower value 0.979 | locus YDR162C, strain NBP2, stronger effect = lower value 0.968 | locus YDR195W, strain ref2 0.999 | locus YDR297W, strain sur2, stronger effect = lower value 1.03 | locus YDR318W, strain mcm21, stronger effect = lower value 1 | locus YDR334W, strain swr1, stronger effect = lower value 1.02 | locus YDR335W, strain msn5, stronger effect = lower value 1.02 | locus YDR388W, stronger effect = lower value 0.982 | locus YDR392W, strain spt3, stronger effect = lower value 1.01 | locus YDR502C, strain sam2, stronger effect = lower value 0.993 | locus YEL003W, strain gim4, stronger effect = lower value 0.994 | locus YEL037C, strain rad23, stronger effect = lower value 1.01 | locus YEL061C, strain CIN8 (second series), stronger effect = lower value 1.01 | locus YEL061C, strain CIN8, stronger effect = lower value 0.997 | locus YER015W, strain faa2, stronger effect = lower value 1.02 | locus YER016W, strain bim1, stronger effect = lower value 1 | locus YER110C, stronger effect = lower value 0.983 | locus YER111C, strain swi4, stronger effect = lower value 1.03 | locus YER155C, strain BEM2 (second series), stronger effect = lower value 1.02 | locus YER155C, strain BEM2, stronger effect = lower value 0.993 | locus YER167W, strain BCK2, stronger effect = lower value 1 | locus YFR010W, strain ubp6, stronger effect = lower value 1.01 | locus YGL078C, strain dbp3, stronger effect = lower value 0.995 | locus YGL086W, strain mad1, stronger effect = lower value 0.971 | locus YGL167C, strain pmr1, stronger effect = lower value 1.03 | locus YGL173C, strain kem1, stronger effect = lower value 1.01 | locus YGL227W, strain vid30, stronger effect = lower value 1.02 | locus YGL240W, strain doc1, stronger effect = lower value 1.03 | locus YGL248W, strain PDE1, stronger effect = lower value 0.988 | locus YGL253W, strain hxk2, stronger effect = lower value 1 | locus YGR135W, strain pre9, stronger effect = lower value 1.07 | locus YGR252W, strain gcn5, stronger effect = lower value 1.07 | locus YHR013C, strain ard1, stronger effect = lower value 1.05 | locus YHR027C, strain rpn1, stronger effect = lower value 1.02 | locus YHR030C, strain SLT2, stronger effect = lower value 0.993 and 1.01 | locus YHR079C, strain IRE1 (second series), stronger effect = lower value 0.987 | locus YHR079C, strain IRE1, stronger effect = lower value 0.992 | locus YHR094C, strain hxt1, stronger effect = lower value 0.984 | locus YHR129C, strain ARP1, stronger effect = lower value 0.994 | locus YHR142W, strain chs7, stronger effect = lower value 1.02 | locus YHR200W, strain rpn10, stronger effect = lower value 1 | locus YIL066C, strain RNR3, stronger effect = lower value 0.977 | locus YIL073C, strain SPO22, stronger effect = lower value 0.991 | locus YIL125W, strain kgd1, stronger effect = lower value 0.985 | locus YIR030C, strain dcg1, stronger effect = lower value 0.994 | locus YJL092W, strain hpr5, stronger effect = lower value 1.02 | locus YJL095W, strain BCK1 (second series), stronger effect = lower value 1.02 | locus YJL095W, strain BCK1, stronger effect = lower value 1 and 0.994 | locus YJL115W, strain asf1, stronger effect = lower value 1.02 | locus YJL129C, strain trk1, stronger effect = lower value 1.03 | locus YJL134W, strain LCB3, stronger effect = lower value 0.989 | locus YJL154C, strain vps35, stronger effect = lower value 1.01 | locus YJL164C, strain tpk1, stronger effect = lower value 1.01 | locus YJL166W, strain qcr8, stronger effect = lower value 1.05 | locus YJL168C, strain set2, stronger effect = lower value 1.01 | locus YJL187C, strain SWE1 (second series), stronger effect = lower value 0.996 | locus YJL187C, strain SWE1, stronger effect = lower value 1.04 | locus YJR043C, strain POL32, stronger effect = lower value 0.976 | locus YJR066W, strain TOR1, stronger effect = lower value 0.97 | locus YJR075W, strain HOC1, stronger effect = lower value 0.992 | locus YKL009W, strain mrt4, stronger effect = lower value 0.973 | locus YKL068W, stronger effect = lower value 0.986 | locus YKL085W, strain MDH1 (second series), stronger effect = lower value 1.01 | locus YKL085W, strain MDH1, stronger effect = lower value 1.01 | locus YKL160W, strain elf1, stronger effect = lower value 1.05 | locus YKR001C, strain vps1, stronger effect = lower value 0.972 | locus YKR026C, strain gcn3, stronger effect = lower value 1.02 | locus YKR091W, strain srl3, stronger effect = lower value 1.02 | locus YLL001W, strain dnm1, stronger effect = lower value 1.05 | locus YLL026W, stronger effect = lower value 1.02 | locus YLL041C, strain sdh2, stronger effect = lower value 1.01 | locus YLR027C, strain aat2, stronger effect = lower value 1.01 | locus YLR039C, strain RIC1, stronger effect = lower value 1.03 | locus YLR058C, strain SHM2, stronger effect = lower value 0.977 | locus YLR102C, strain apc9, stronger effect = lower value 0.996 | locus YLR113W, strain HOG1, stronger effect = lower value 0.97 | locus YLR221C, strain rsa3, stronger effect = lower value 1.05 | locus YLR258W, strain gsy2, stronger effect = lower value 1.01 | locus YLR262C, strain YPT6 (second series), stronger effect = lower value 1.04 | locus YLR262C, strain YPT6, stronger effect = lower value 0.925 | locus YLR268W, strain sec22, stronger effect = lower value 0.987 | locus YLR320W, strain mms22, stronger effect = lower value 1.07 | locus YLR330W, strain CHS5, stronger effect = lower value 0.984 | locus YLR342W, strain FKS1 (second series), stronger effect = lower value 0.999 | locus YLR342W, strain FKS1, stronger effect = lower value 1.02 | locus YLR357W, strain rsc2, stronger effect = lower value 1.03 | locus YLR370C, strain arc18, stronger effect = lower value 1.02 | locus YLR371W, strain rom2, stronger effect = lower value 1.01 | locus YLR384C, strain iki3, stronger effect = lower value 1.02 | locus YLR418C, strain cdc73, stronger effect = lower value 1.02 | locus YML016C, strain PPZ1, stronger effect = lower value 0.989 | locus YML032C, strain rad52, stronger effect = lower value 0.967 | locus YML120C, strain ndi1, stronger effect = lower value 1.04 | locus YML124C, strain tub3, stronger effect = lower value 0.996 | locus YMR058W, strain fet3, stronger effect = lower value 1.01 | locus YMR078C, strain ctf18, stronger effect = lower value 0.991 | locus YMR125W, strain sto1, stronger effect = lower value 1.02 | locus YMR129W, stronger effect = lower value 1 | locus YMR205C, strain PFK2, stronger effect = lower value 1.04 | locus YMR223W, strain ubp8, stronger effect = lower value 1.02 | locus YMR231W, strain pep5, stronger effect = lower value 1.02 | locus YMR307W, strain GAS1, stronger effect = lower value 0.954 | locus YNL067W, strain RPL9B, stronger effect = lower value 0.994 | locus YNL071W, strain lat1, stronger effect = lower value 1.02 | locus YNL153C, strain GIM3, stronger effect = lower value 0.976 | locus YNL183C, strain NPR1, stronger effect = lower value 0.962 | locus YNL209W, strain ssb2, stronger effect = lower value 1.03 | locus YNL233W, strain BNI4, stronger effect = lower value 0.987 | locus YNL248C, strain rpa49, stronger effect = lower value 1.05 | locus YNL250W, strain rad50, stronger effect = lower value 0.987 | locus YNL271C, strain bni1, stronger effect = lower value 0.991 | locus YNL298W, strain CLA4, stronger effect = lower value 0.99 | locus YNL307C, strain MCK1, stronger effect = lower value 0.999 | locus YNL322C, strain KRE1 (second series), stronger effect = lower value 1.05 | locus YNR049C, strain mso1, stronger effect = lower value 1.02 | locus YNR052C, strain pop2, stronger effect = lower value 0.982 | locus YOL012C, strain htz1 1.25 | locus YOL147C, strain pex11, stronger effect = lower value 0.993 | locus YOR001W, strain rrp6, stronger effect = lower value 0.998 | locus YOR061W, strain CKA2, stronger effect = lower value 0.973 | locus YOR069W, strain VPS5, stronger effect = lower value 0.997 | locus YOR070C, strain gyp1, stronger effect = lower value 1.02 | locus YOR080W, strain dia2, stronger effect = lower value 1.02 | locus YOR083W, strain WHI5, stronger effect = lower value 1.06 | locus YOR106W, strain vam3, stronger effect = lower value 1.03 | locus YOR136W, strain idh2, stronger effect = lower value 0.987 | locus YOR144C, strain elg1, stronger effect = lower value 0.993 | locus YOR184W, strain ser1, stronger effect = lower value 1 | locus YOR231W, strain MKK1, stronger effect = lower value 0.972 | locus YOR265W, strain rbl2, stronger effect = lower value 1.02 | locus YOR270C, strain vph1, stronger effect = lower value 1.04 | locus YOR290C, strain snf2, stronger effect = lower value 0.975 | locus YOR316C, strain cot1, stronger effect = lower value 0.985 | locus YPL051W, strain arl3, stronger effect = lower value 1.02 | locus YPL078C, strain atp4, stronger effect = lower value 1.05 | locus YPL106C, strain sse1, stronger effect = lower value 1.06 | locus YPL240C, strain hsp82, stronger effect = lower value 1.03 | locus YPL241C, strain CIN2, stronger effect = lower value 0.989 | locus YPL256C, strain CLN2, stronger effect = lower value 1 | locus YPR119W, strain clb2, stronger effect = lower value 0.989 | locus YPR141C, strain kar3, stronger effect = lower value 0.989 | locus YPR163C, strain tif3, stronger effect = lower value 0.996 | locus YPR167C, strain met16, stronger effect = lower value 0.999 | strain wtn01, stronger effect = lower value 1.01
